An excerpt weighted towards active compounds, which were near 17% of everything screened.
ClpP mod: qHTS Assay for Activators of ClpP | ATP-dependent Clp protease proteolytic subunit (Bacillus subtilis (strain 168)), P80244 | AID 651965, 2013 | Potency, µM (series often up to 57.5 µM), without a hit: at the top dose activity change, negative = active | actives 1.9% (n = 340,000) | purified B. subtilis ClpP, FRET peptide cleavage, 20 min; active means well fitted falling curve with a large enough effect; inconclusive means small, poorly fitted or top-dose-only effect; inactive means no such curve, though single readings can be large or run the other way; further: the source files actives as falling curves though it sought activators and does not explain the sign; nearly all actives have a fitted effect of over 65% in size
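FRET quenching reversal measured ClpP activation: 10 microg/mL B. subtilis ClpP at pH 8 with the FRET-FV decapeptide, read at 430 nm after 320 nm excitation. The 20-min minus 0-min signal was scaled between DMSO/no-enzyme wells and ADEP (5.8 microM final).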
DT40 TDP1 no CPT: qHTS for Inhibitors of human tyrosyl-DNA phosphodiesterase 1 (TDP1): qHTS in cells in absence of CPT | DT40 Tdp1-/- hTDP1 cells, no CPT, ATP luminescence, 48 h | actives 15% (n = 420,000) | Potency, µM (titrated, usually from 46.2 µM), inactives show at the highest dose activity change, negative = growth inhibition, actives largely listed as inhibitors; further: on the % scale 0 is the no-effect control and ±100 the full control effect; nearly all actives have a fitted effect of over 55% in size
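A cellular qHTS used chicken DT40 cells lacking endogenous Tdp1 but carrying stably transfected human TDP1. Compounds were applied without camptothecin, and cell growth kinetics were judged by ATP-dependent luminescence after ≥48 hr.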
TDP1 cell CPT: growth inhibition of DT40 Tdp1-/-;hTDP1 cells with camptothecin (screen for TDP1 inhibitors); chicken DT40 Tdp1-/-;hTDP1 cells + 20 nM CPT, ATP luminescence, 48 h; Potency, µM (top dose mostly 46.2 µM), without a hit: top-dose activity change, negative = growth inhibition, most hits filed as inhibitors; actives 12% (n = 420,000); AID 686979; further: on the % scale 0 is the no-effect control and ±100 the full control effect; nearly all actives have a fitted effect of over 55% in size
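Chicken DT40 Tdp1-/- cells stably complemented with human TDP1 were seeded at 400 cells/well in medium containing 20 nM camptothecin, exposed to pin-transferred compounds, and grown at 37 °C for at least 48 hr. Viability was read as ATP luminescence.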
TDP1 block: TDP1 (human) enzyme inhibition; recombinant TDP1, AlphaScreen DNA substrate cleavage; AID 485290; actives 0.28% (n = 350,000); Potency, µM (doses to about 130 µM), inactives show top-dose activity change, negative = inhibition, most hits filed as inhibitors; further: on the % scale 0 is the no-effect control and ±100 the full control effect; nearly all actives have a fitted effect of over 40% in size
Target sequence (Q9NUW8 whole entry, looked up): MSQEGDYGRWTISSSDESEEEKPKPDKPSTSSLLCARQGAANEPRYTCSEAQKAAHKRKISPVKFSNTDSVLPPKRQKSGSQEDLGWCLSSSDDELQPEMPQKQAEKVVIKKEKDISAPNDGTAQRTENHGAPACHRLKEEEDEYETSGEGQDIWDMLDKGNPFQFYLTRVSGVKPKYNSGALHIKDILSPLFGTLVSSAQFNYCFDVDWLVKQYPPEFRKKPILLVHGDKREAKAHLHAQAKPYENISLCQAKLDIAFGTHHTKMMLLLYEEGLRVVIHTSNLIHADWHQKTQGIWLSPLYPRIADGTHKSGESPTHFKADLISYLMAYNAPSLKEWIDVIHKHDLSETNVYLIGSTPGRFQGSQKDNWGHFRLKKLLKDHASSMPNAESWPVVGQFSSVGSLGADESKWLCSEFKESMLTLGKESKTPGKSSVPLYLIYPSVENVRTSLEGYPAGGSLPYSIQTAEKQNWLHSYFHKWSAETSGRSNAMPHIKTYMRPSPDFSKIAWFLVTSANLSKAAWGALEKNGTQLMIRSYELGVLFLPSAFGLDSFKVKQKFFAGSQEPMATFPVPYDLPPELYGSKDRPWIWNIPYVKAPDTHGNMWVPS
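E. coli-derived human Tdp1, 1 nM final. Cpd preinc 15 min RT; substrate 15 nM final, 5 min RT; AS bead mix 10 ug/ml final, 10 min RT. Signal loss = tyrosine-FITC cleavage. No-enzyme wells = max signal.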
* marks the source's active call; other numbers are inactive results; ? = inconclusive; nt = no result given; ! = not confirmed by another sample; [ ] = dose if it differs, or a comment. Unless noted, the call rests on the fitted dose curve; in most records, active means well fitted curve in the direction sought with a large enough effect; inconclusive means small, poorly fitted or top-dose-only effect, or another doubt; inactive means no such curve, though single readings can be large; an effect the other way counts as inactive or inconclusive. Potency means the concentration at half of the fitted maximal effect.

SMILES	ClpP mod	DT40 TDP1 no CPT	TDP1 cell CPT	TDP1 block
CCc1ccc(NC(=O)Cn2c(=O)n(Cc3nc(C)no3)c(=O)c3cc4c(cc32)OCO4)cc1	-29%	?	?	3%
C/C(=N\NC(=O)c1csc(C)c1C)c1ccco1	-1%	21µM*	10µM*	0%
Cc1nc2nc(C(F)(F)F)[nH]n2c(=O)c1Cc1ccccc1	0%	-19%	-5%	-1%
COC(=O)[C@@]12C[C@@H](CC(=O)N3CCN(C(=O)C4CC4)CC3)C(=O)N(Cc3ccccc3)C1=CCC(C)(C)C2	2%	?	?	nt
c1ccc(-c2n[nH]c3c2oc2ccccc23)cc1	nt	nt	nt	4%
CN1CCN(CCCNC(=O)c2ccc(CS(=O)(=O)c3ccc(Br)cc3)o2)CC1	-2%	5%	-1%	7%
O=C1CC(c2ccc(F)cc2)Cc2nc(N3CCN(c4ccccc4)CC3)ncc21 (centres undefined)	-6%	?	?	5%
N#CC(CC(=O)c1ccc(F)cc1)c1ccc2c(c1)OCO2 (centres undefined)	-1%	?	2%	nt
COc1cc(C(=O)Nc2ccc3oc(-c4cccnc4)nc3c2)cc(OC)c1OC	-2%	21µM*	5.6µM*	8%
Cc1cccc(CS(=O)(=O)Cc2ccc(C(=O)NCCCN3CCOCC3)o2)c1	28µM*	-1%	-12%	-10%
CCCN1C(=O)/C(=C/C=C2\N(CC)c3ccccc3C2(C)C)SC1=S	-1%	13µM*	?	8%
Cc1ccc(C2(c3noc(CN4CCC(c5ccncc5)CC4)n3)CCCC2)cc1	nt	18µM*	13µM*	1%
Cc1ccc(-c2noc(CCC(=O)Nc3ccc4c(c3)OCO4)n2)cc1	-1%	?	?	8%
O=C(Nc1cccc(OC(F)(F)F)c1)C1Cc2c(-c3cccc(F)c3)ccnc2O1 (centres undefined)	-28%	?	?	nt
COc1ccccc1CNc1cc(-c2ccccc2)nc2nncn12	-21%	16µM*	23µM*	5%
CCN(CC)c1ccc(NC(=O)CCc2nc3cccnc3n2Cc2cccs2)c(C)c1	-4%	?	?	4%
NC(=O)[C@H]1CC2(CC(c3cccc(NC(=O)COc4ccc(Cl)cc4)c3)=NO2)CN1C(=O)c1ccccc1C(=O)c1ccccc1 (some centres undefined)	0%	18µM*	21µM*	6%
CN(C)CCCNC(=S)N1CCn2c(nc3ccccc32)C1	-2%	-6%	0%	2%
COC(=O)C1=C[C@@H](C(=O)OC)C2C3=C(C(=O)[C@@]2(C)NC(=O)c2ccccc2)[C@H](C)[C@@H]2C(=O)NC(=O)[C@@H]2[C@@H]3C1 (some centres undefined)	nt	nt	nt	6%
CCOc1ccc2nc(SCCNS(=O)(=O)c3ccccc3)sc2c1	-1%	16µM*	-28%	-3%
Cc1nc2ccc(NC(=O)c3ccc(Cl)c(S(=O)(=O)N(C)c4ccccc4)c3)cc2s1	-4%	3.3µM*	13µM*	8%
COc1ccc(S(=O)(=O)N2CCOCC2)cc1NC(=O)CCCOc1ccc(C(C)=O)cc1	1%	-17%	3%	nt
CCCCC(C)/C=C(C)/C=C(\C)C(=O)NC1=CC(O)(/C=C/C=C/C=C/C(=O)NC2=C(O)CCC2=O)C2OC2C1=O (centres undefined)	nt	nt	nt	-10%
Cc1cccc(N=C/C(C(=O)C(F)(F)F)=C(\O)c2ccco2)c1	-8%	-28%	1%	-1%
CC[N+](C)(C(=O)O)/C(=C\c1ccccc1)c1ccnc2ccccc12 (centres undefined)	1%	?	?	nt
SMILES	ClpP mod	DT40 TDP1 no CPT	TDP1 cell CPT	TDP1 block
CC(C)N(Cc1ccccc1)C(=O)CN1C(=O)COc2ccc(S(=O)(=O)NC3CCCC3)cc21	-2%	23µM*!	26µM*	1%
COCCNc1nc(Oc2ccc(NC(C)=O)cc2)c2sc(-c3ccccc3)cc2n1	32µM*	?	?	nt
Cc1cccc(C)c1NC(=O)Cn1c(=O)n(Cc2ccccc2Cl)c(=O)c2cccnc21	?	?	?	-3%
Cc1ccc(Cl)cc1N1CCN(S(=O)(=O)c2ccc3oc(=O)c4ncn(C)c4c3c2)CC1	0%	-3%	-4%	2%
O=C(NCc1ccccc1)C(c1ccccc1F)n1c(=O)c(-c2ccccc2)nc2ccccc21 (centres undefined)	?	?	16µM*	nt
N#C/C(=C/c1ccc(Cl)cc1)c1nc(-c2ccc(Br)cc2)cs1	3%	-21%	2%	4%[12.3 µM]
NC(N)=Nc1nc2ccc(Cl)cc2c(=O)[nH]1	nt	13µM*	?	-3%
CCCCc1ccc(NC(=S)NCc2ccc(OC)cc2)cc1	0%	18µM*	?	5%
COc1ccc(/C=N/NC(=O)c2cccc(OC(F)(F)C(F)F)c2)cc1O	-1%	?	?	-3%
COc1cc(-c2noc(C)c2/C=C/c2ccc(N)cc2)cc(OC)c1OC	-6%	1µM*	1.2µM*	nt
COc1ccc2c(c1)CCc1c(C(=O)Nc3c(C)nn(Cc4ccc(C)cc4)c3C)noc1-2	2%	9.2µM*	10µM*	5%
COc1ccc(OC)c(NC(=O)Cn2cc(C(=O)c3cccs3)c3ccccc32)c1	-9%	18µM*	?	3%
COc1ccccc1CNC(=O)C1CCN(S(=O)(=O)c2c(C)noc2/C=C/c2cccs2)CC1	-11%	18µM*	18µM*	0%
OC[C@H]1O[C@@H](n2cnc3c(NCc4ccccc4)ncnc32)[C@H](O)[C@@H]1O	nt	1.9µM*	2.7µM*	14%[56.1 µM]
COc1ccc(N(C)C(=O)CCn2cnc3onc(-c4ccc(F)cc4)c3c2=O)c(OC)c1	2%	13µM*	21µM*	-2%
O=C(NCc1ccccn1)c1cnn(-c2nccc(-c3ccccc3F)n2)c1C1CC1	nt	-15%	-7%[9.04 µM]	nt
O=C(Nc1ccncc1)c1ccc(Br)cc1	2%	5.2µM*	?	nt
Cc1cc(NC(=O)CCc2nc3cccnc3n2Cc2cccs2)ccc1Br	-8%	21µM*	16µM*	6%
Cc1ccc(C)c(-n2nnc(-c3nc(-c4ccccc4C)no3)c2C)c1	-1%	15µM*	16µM*	3%
O=C(O)c1ccccc1-c1ccccc1C(=O)NCc1ccccc1Cl	-2%	26%	-7%	1%
COc1cccc(C(=O)N2CCN(Cc3cc(Br)ccc3OC)CC2)c1	0%	?	?	-3%
CCN(C(C)=O)c1cnc(C=NNC(N)=S)c2ccccc12	-4%	4.6µM*	3.7µM*	nt
CC(C)N(Cc1nc(-c2ccccc2)no1)S(=O)(=O)c1ccccc1	-4%	?	?	-9%
